# Measured values reported in paper PMC11062922 (Nature Chemical Biology, 2023).
# Like-named read-outs stand apart in the source and are kept apart here.
# What was measured:
# NUAK1 = settings: read-out: apparent Kd, n = 1
# PAK4 = settings: read-out: apparent Kd, n = 1
# [1] = compound concentrations:100 nM and 1000 nM (sheet 'Lestaurtinib' of Supplementary Table 1),run:Lestaurtinib_02496_R2,Plate:MR013
# [2] = compound concentrations:100 nM and 1000 nM (sheet 'Lestaurtinib' of Supplementary Table 1),run:Lestaurtinib_02566_R2,Plate:MR014
# [3] = compound concentrations:100 nM and 1000 nM (sheet 'Lestaurtinib' of Supplementary Table 1),run:Lestaurtinib_02566_R3,Plate:MR014
# [4] = compound concentrations:100 nM and 1000 nM (sheet 'Lestaurtinib' of Supplementary Table 1),run:Lestaurtinib_02572_R2,Plate:MR015
# [5] = compound concentrations:100 nM and 1000 nM (sheet 'Lestaurtinib' of Supplementary Table 1),run:Lestaurtinib_02584_R2,Plate:MR017
# [6] = compound concentrations:100 nM and 1000 nM (sheet 'Lestaurtinib' of Supplementary Table 1),run:Lestaurtinib_02601_R1,Plate:MR018
# [7] = compound concentrations:100 nM and 1000 nM (sheet 'Lestaurtinib' of Supplementary Table 1),run:Lestaurtinib_02606_R1,Plate:MR019
# [8] = compound concentrations:100 nM and 1000 nM (sheet 'Lestaurtinib' of Supplementary Table 1),run:Lestaurtinib_02606_R3,Plate:MR019
# [9] = compound concentrations:100 nM and 1000 nM (sheet 'Lestaurtinib' of Supplementary Table 1),run:Lestaurtinib_02624_R2,Plate:MR020
# [10] = compound concentrations:100 nM and 1000 nM (sheet 'Lestaurtinib' of Supplementary Table 1),run:Lestaurtinib_02724_R1,Plate:MR021
# [11] = compound concentrations:100 nM and 1000 nM (sheet 'Lestaurtinib' of Supplementary Table 1),run:Lestaurtinib_02741_R1,Plate:MR023
# [12] = compound concentrations:100 nM and 1000 nM (sheet 'Lestaurtinib' of Supplementary Table 1),run:Lestaurtinib_02741_R3,Plate:MR023
# [13] = compound concentrations:100 nM and 1000 nM (sheet 'Lestaurtinib' of Supplementary Table 1),run:Lestaurtinib_02748_R1,Plate:MR024
# [14] = compound concentrations:100 nM and 1000 nM (sheet 'Lestaurtinib' of Supplementary Table 1),run:Lestaurtinib_02765_R1,Plate:MR026
# [15] = compound concentrations:100 nM and 1000 nM (sheet 'Lestaurtinib' of Supplementary Table 1),run:Lestaurtinib_02765_R3,Plate:MR026
# [16] = compound concentrations:100 nM and 1000 nM (sheet 'Lestaurtinib' of Supplementary Table 1),run:Lestaurtinib_02766_R1,Plate:MR027
substance,measurement,setting,value
Lestaurtinib,potency estimated from few doses,NUAK1; [1],81.1 nM
same,potency estimated from few doses,NUAK1; [2],73 nM
same,potency estimated from few doses,NUAK1; [3],85.3 nM
same,potency estimated from few doses,NUAK1; [4],17.9 nM
same,potency estimated from few doses,"NUAK1; compound concentrations:100 nM and 1000 nM (sheet 'Lestaurtinib' of Supplementary Table 1),run:Lestaurtinib_02572_R3,Plate:MR015",42.5 nM
same,potency estimated from few doses,"NUAK1; compound concentrations:100 nM and 1000 nM (sheet 'Lestaurtinib' of Supplementary Table 1),run:Lestaurtinib_02577_R2,Plate:MR016",113 nM
same,potency estimated from few doses,"NUAK1; compound concentrations:100 nM and 1000 nM (sheet 'Lestaurtinib' of Supplementary Table 1),run:Lestaurtinib_02577_R3,Plate:MR016",73.6 nM
same,potency estimated from few doses,"NUAK1; compound concentrations:100 nM and 1000 nM (sheet 'Lestaurtinib' of Supplementary Table 1),run:Lestaurtinib_02584_R1,Plate:MR017",89.4 nM
same,potency estimated from few doses,NUAK1; [5],66.9 nM
same,potency estimated from few doses,"NUAK1; compound concentrations:100 nM and 1000 nM (sheet 'Lestaurtinib' of Supplementary Table 1),run:Lestaurtinib_02584_R3,Plate:MR017",134 nM
same,potency estimated from few doses,NUAK1; [6],142 nM
same,potency estimated from few doses,NUAK1; [7],39.7 nM
same,potency estimated from few doses,"NUAK1; compound concentrations:100 nM and 1000 nM (sheet 'Lestaurtinib' of Supplementary Table 1),run:Lestaurtinib_02606_R2,Plate:MR019",58 nM
same,potency estimated from few doses,NUAK1; [8],92 nM
same,potency estimated from few doses,NUAK1; [9],82.2 nM
same,potency estimated from few doses,"NUAK1; compound concentrations:100 nM and 1000 nM (sheet 'Lestaurtinib' of Supplementary Table 1),run:Lestaurtinib_02624_R3,Plate:MR020",96.7 nM
same,potency estimated from few doses,NUAK1; [10],59.7 nM
same,potency estimated from few doses,NUAK1; [11],165 nM
same,potency estimated from few doses,NUAK1; [12],43.7 nM
same,potency estimated from few doses,NUAK1; [13],52.3 nM
same,potency estimated from few doses,"NUAK1; compound concentrations:100 nM and 1000 nM (sheet 'Lestaurtinib' of Supplementary Table 1),run:Lestaurtinib_02748_R2,Plate:MR024",40.2 nM
same,potency estimated from few doses,"NUAK1; compound concentrations:100 nM and 1000 nM (sheet 'Lestaurtinib' of Supplementary Table 1),run:Lestaurtinib_02752_R1,Plate:MR025",56.1 nM
same,potency estimated from few doses,"NUAK1; compound concentrations:100 nM and 1000 nM (sheet 'Lestaurtinib' of Supplementary Table 1),run:Lestaurtinib_02752_R3,Plate:MR025",64.1 nM
same,potency estimated from few doses,NUAK1; [14],74.4 nM
same,potency estimated from few doses,NUAK1; [15],64.4 nM
same,potency estimated from few doses,NUAK1; [16],97.5 nM
same,potency estimated from few doses,"NUAK1; compound concentrations:100 nM and 1000 nM (sheet 'Lestaurtinib' of Supplementary Table 1),run:Lestaurtinib_02766_R3,Plate:MR027",92.8 nM
same,potency estimated from few doses,"NUAK1; compound concentrations:100 nM and 1000 nM (sheet 'Lestaurtinib' of Supplementary Table 1),run:Lestaurtinib_02768_R2,Plate:MR028",41.7 nM
same,potency estimated from few doses,"NUAK1; compound concentrations:100 nM and 1000 nM (sheet 'Lestaurtinib' of Supplementary Table 1),run:Lestaurtinib_02768_R3,Plate:MR028",48.7 nM
same,potency estimated from few doses,"NUAK1; compound concentrations:100 nM and 1000 nM (sheet 'Lestaurtinib' of Supplementary Table 1),run:Lestaurtinib_02795_R1,Plate:MR022",62.8 nM
same,potency estimated from few doses,"NUAK1; compound concentrations:100 nM and 1000 nM (sheet 'Lestaurtinib' of Supplementary Table 1),run:Lestaurtinib_02795_R2,Plate:MR022",38.6 nM
same,potency estimated from few doses,"NUAK1; compound concentrations:100 nM and 1000 nM (sheet 'Lestaurtinib' of Supplementary Table 1),run:Lestaurtinib_02795_R3,Plate:MR022",165 nM
same,potency estimated from few doses,"NUAK1; compound concentrations:100 nM and 1000 nM (sheet 'Lestaurtinib' of Supplementary Table 1),run:Lestaurtinib_02802_R1,Plate:MR029",72.2 nM
same,potency estimated from few doses,"NUAK1; compound concentrations:100 nM and 1000 nM (sheet 'Lestaurtinib' of Supplementary Table 1),run:Lestaurtinib_02802_R3,Plate:MR029",44.9 nM
same,potency estimated from few doses,"NUAK1; compound concentrations:100 nM and 1000 nM (sheet 'Lestaurtinib' of Supplementary Table 1),run:Lestaurtinib_02896_R1,Plate:MR030",52.5 nM
same,potency estimated from few doses,"NUAK1; compound concentrations:100 nM and 1000 nM (sheet 'Lestaurtinib' of Supplementary Table 1),run:Lestaurtinib_02896_R3,Plate:MR030",55.1 nM
same,potency estimated from few doses,"NUAK1; compound concentrations:100 nM and 1000 nM (sheet 'Lestaurtinib' of Supplementary Table 1),run:Lestaurtinib_03172_R2,Plate:MR031",66.5 nM
same,potency estimated from few doses,"NUAK1; compound concentrations:100 nM and 1000 nM (sheet 'Lestaurtinib' of Supplementary Table 1),run:Lestaurtinib_03172_R3,Plate:MR031",62.7 nM
same,potency estimated from few doses,"NUAK1; compound concentrations:100 nM and 1000 nM (sheet 'Lestaurtinib' of Supplementary Table 1),run:Lestaurtinib_03252_R1,Plate:MR032",51.7 nM
same,potency estimated from few doses,"PAK4; compound concentrations:100 nM and 1000 nM (sheet 'Lestaurtinib' of Supplementary Table 1),run:Lestaurtinib_02339_R1,Plate:MR001",32.7 nM
same,potency estimated from few doses,"PAK4; compound concentrations:100 nM and 1000 nM (sheet 'Lestaurtinib' of Supplementary Table 1),run:Lestaurtinib_02339_R2,Plate:MR001",36.1 nM
same,potency estimated from few doses,"PAK4; compound concentrations:100 nM and 1000 nM (sheet 'Lestaurtinib' of Supplementary Table 1),run:Lestaurtinib_02364_R1,Plate:MR002",32 nM
same,potency estimated from few doses,"PAK4; compound concentrations:100 nM and 1000 nM (sheet 'Lestaurtinib' of Supplementary Table 1),run:Lestaurtinib_02364_R2,Plate:MR002",32.9 nM
same,potency estimated from few doses,"PAK4; compound concentrations:100 nM and 1000 nM (sheet 'Lestaurtinib' of Supplementary Table 1),run:Lestaurtinib_02364_R3,Plate:MR002",35.1 nM
same,potency estimated from few doses,"PAK4; compound concentrations:100 nM and 1000 nM (sheet 'Lestaurtinib' of Supplementary Table 1),run:Lestaurtinib_02367_R1,Plate:MR003",29.7 nM
same,potency estimated from few doses,"PAK4; compound concentrations:100 nM and 1000 nM (sheet 'Lestaurtinib' of Supplementary Table 1),run:Lestaurtinib_02367_R2,Plate:MR003",33.6 nM
same,potency estimated from few doses,"PAK4; compound concentrations:100 nM and 1000 nM (sheet 'Lestaurtinib' of Supplementary Table 1),run:Lestaurtinib_02367_R3,Plate:MR003",35.8 nM
same,potency estimated from few doses,"PAK4; compound concentrations:100 nM and 1000 nM (sheet 'Lestaurtinib' of Supplementary Table 1),run:Lestaurtinib_02381_R1,Plate:MR004",31 nM
same,potency estimated from few doses,"PAK4; compound concentrations:100 nM and 1000 nM (sheet 'Lestaurtinib' of Supplementary Table 1),run:Lestaurtinib_02381_R3,Plate:MR004",30 nM
same,potency estimated from few doses,"PAK4; compound concentrations:100 nM and 1000 nM (sheet 'Lestaurtinib' of Supplementary Table 1),run:Lestaurtinib_02407_R2,Plate:MR005",28.6 nM
same,potency estimated from few doses,"PAK4; compound concentrations:100 nM and 1000 nM (sheet 'Lestaurtinib' of Supplementary Table 1),run:Lestaurtinib_02407_R3,Plate:MR005",34.5 nM
same,potency estimated from few doses,"PAK4; compound concentrations:100 nM and 1000 nM (sheet 'Lestaurtinib' of Supplementary Table 1),run:Lestaurtinib_02422_R1,Plate:MR006",44.2 nM
same,potency estimated from few doses,"PAK4; compound concentrations:100 nM and 1000 nM (sheet 'Lestaurtinib' of Supplementary Table 1),run:Lestaurtinib_02422_R2,Plate:MR006",20.2 nM
same,potency estimated from few doses,"PAK4; compound concentrations:100 nM and 1000 nM (sheet 'Lestaurtinib' of Supplementary Table 1),run:Lestaurtinib_02438_R2,Plate:MR008",30.6 nM
same,potency estimated from few doses,"PAK4; compound concentrations:100 nM and 1000 nM (sheet 'Lestaurtinib' of Supplementary Table 1),run:Lestaurtinib_02443_R2,Plate:MR009",31.9 nM
same,potency estimated from few doses,"PAK4; compound concentrations:100 nM and 1000 nM (sheet 'Lestaurtinib' of Supplementary Table 1),run:Lestaurtinib_02443_R3,Plate:MR009",33.2 nM
same,potency estimated from few doses,"PAK4; compound concentrations:100 nM and 1000 nM (sheet 'Lestaurtinib' of Supplementary Table 1),run:Lestaurtinib_02482_R2,Plate:MR011",36.2 nM
same,potency estimated from few doses,"PAK4; compound concentrations:100 nM and 1000 nM (sheet 'Lestaurtinib' of Supplementary Table 1),run:Lestaurtinib_02487_R2,Plate:MR012",38.6 nM
same,potency estimated from few doses,"PAK4; compound concentrations:100 nM and 1000 nM (sheet 'Lestaurtinib' of Supplementary Table 1),run:Lestaurtinib_02487_R3,Plate:MR012",39.1 nM
same,potency estimated from few doses,"PAK4; compound concentrations:100 nM and 1000 nM (sheet 'Lestaurtinib' of Supplementary Table 1),run:Lestaurtinib_02496_R1,Plate:MR013",33 nM
same,potency estimated from few doses,PAK4; [1],30.6 nM
same,potency estimated from few doses,"PAK4; compound concentrations:100 nM and 1000 nM (sheet 'Lestaurtinib' of Supplementary Table 1),run:Lestaurtinib_02496_R3,Plate:MR013",35.4 nM
same,potency estimated from few doses,"PAK4; compound concentrations:100 nM and 1000 nM (sheet 'Lestaurtinib' of Supplementary Table 1),run:Lestaurtinib_02566_R1,Plate:MR014",27.9 nM
same,potency estimated from few doses,PAK4; [2],31 nM
same,potency estimated from few doses,PAK4; [3],38.2 nM
same,potency estimated from few doses,"PAK4; compound concentrations:100 nM and 1000 nM (sheet 'Lestaurtinib' of Supplementary Table 1),run:Lestaurtinib_02572_R1,Plate:MR015",26.1 nM
same,potency estimated from few doses,PAK4; [4],37.9 nM
same,potency estimated from few doses,PAK4; [5],27.4 nM
same,potency estimated from few doses,PAK4; [6],32.9 nM
same,potency estimated from few doses,"PAK4; compound concentrations:100 nM and 1000 nM (sheet 'Lestaurtinib' of Supplementary Table 1),run:Lestaurtinib_02601_R2,Plate:MR018",36.5 nM
same,potency estimated from few doses,"PAK4; compound concentrations:100 nM and 1000 nM (sheet 'Lestaurtinib' of Supplementary Table 1),run:Lestaurtinib_02601_R3,Plate:MR018",32.3 nM
same,potency estimated from few doses,PAK4; [7],35.4 nM
same,potency estimated from few doses,PAK4; [8],35.6 nM
same,potency estimated from few doses,"PAK4; compound concentrations:100 nM and 1000 nM (sheet 'Lestaurtinib' of Supplementary Table 1),run:Lestaurtinib_02624_R1,Plate:MR020",26.1 nM
same,potency estimated from few doses,PAK4; [9],31 nM
same,potency estimated from few doses,PAK4; [10],32.9 nM
same,potency estimated from few doses,"PAK4; compound concentrations:100 nM and 1000 nM (sheet 'Lestaurtinib' of Supplementary Table 1),run:Lestaurtinib_02724_R3,Plate:MR021",33 nM
same,potency estimated from few doses,PAK4; [11],38.6 nM
same,potency estimated from few doses,"PAK4; compound concentrations:100 nM and 1000 nM (sheet 'Lestaurtinib' of Supplementary Table 1),run:Lestaurtinib_02741_R2,Plate:MR023",39.4 nM
same,potency estimated from few doses,PAK4; [12],35.6 nM
same,potency estimated from few doses,PAK4; [13],30.4 nM
same,potency estimated from few doses,PAK4; [14],29.8 nM
same,potency estimated from few doses,"PAK4; compound concentrations:100 nM and 1000 nM (sheet 'Lestaurtinib' of Supplementary Table 1),run:Lestaurtinib_02765_R2,Plate:MR026",36.5 nM
same,potency estimated from few doses,PAK4; [15],36.5 nM
same,potency estimated from few doses,PAK4; [16],27.8 nM
